Over roughly 18,000 sequences, “log2 normalized intensity” has its median near 0.39; the highest 2% begin near 6.6. Many of the other results were omitted from the sample, so the highest values are more common in it than they were.

For the assay, the target named is T1, HNF4alpha2 (COS-7 nuclear extract) (Homo sapiens, UniProt P41235 1-474).
T1 sequence: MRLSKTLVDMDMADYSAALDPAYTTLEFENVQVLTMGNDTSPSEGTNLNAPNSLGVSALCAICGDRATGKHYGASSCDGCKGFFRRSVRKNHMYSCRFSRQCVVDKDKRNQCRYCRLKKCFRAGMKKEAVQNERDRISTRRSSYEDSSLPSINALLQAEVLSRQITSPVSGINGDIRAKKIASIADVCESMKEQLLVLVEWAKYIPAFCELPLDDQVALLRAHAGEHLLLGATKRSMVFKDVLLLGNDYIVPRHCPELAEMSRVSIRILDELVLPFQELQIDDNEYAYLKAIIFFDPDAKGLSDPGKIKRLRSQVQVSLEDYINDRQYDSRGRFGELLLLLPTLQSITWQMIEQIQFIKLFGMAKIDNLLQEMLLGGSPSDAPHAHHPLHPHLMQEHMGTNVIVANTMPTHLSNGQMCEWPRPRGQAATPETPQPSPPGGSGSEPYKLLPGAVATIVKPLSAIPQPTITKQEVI
In words: protein-binding microarray; COS-7 nuclear extract on double-stranded Agilent 4x180k PBM; binding buffer, salt, pH and temperature not given in the material; high values mean tight binding. To be noted: chain copies: 2; label: 3' end of strand 1 on the slide; dsDNA, one strand shown. In a few lines: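 Double-stranded oligonucleotides of ~60 nt, representing ~44,000 test sequences in quadruplicate, made up a custom Agilent SurePrint G3 4x180k array. Nuclear extracts from COS-7 cells transiently transfected by CaPO4 with a human HNF4α isoform expression vector were applied, and bound HNF4α was imaged at 2-µm resolution on an Agilent G2565CA scanner. Binding signal refers to the background-corrected, normalized gProcessedSignal output of Agilent software.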
“CAATAAGGACTTTGGACCGTCTTGTGGATCGCCTAGGGAGATTAGAGTATCGGTCGA”: the binding signal was 5.92 log2 normalized intensity.

On to “TTCTTTTTGAAGCAAAGCCTTTGAGCAGATGCCTAGGGAGATTAGAGTATCGGTCGA”, for which the binding signal stood at 0.819 log2 normalized intensity.

With “TGTCGTTTGCTTAGTCTTATCTGAGGTGCCGCCTAGGGAGATTAGAGTATCGGTCGA”, the binding signal was 0.932 log2 normalized intensity.

“CATGGGCTGTCACCTTTACCCCCACTCTCCGCCTAGGGAGATTAGAGTATCGGTCGA”: the binding signal turned out to be 4.46 log2 normalized intensity.

In the case of “GAGAGTTCCCTTGGAATGCCAGATGACCTTGCCTAGGGAGATTAGAGTATCGGTCGA”, the binding signal amounted to 4.14 log2 normalized intensity.

For the sequence “TCTAAGATTGGCCCTGATAATCAATCCAGCGCCTAGGGAGATTAGAGTATCGGTCGA”, the binding signal amounted to -0.941 log2 normalized intensity.

Take “ATTTGGACTTTTACTCTTAGAGATAATGGGGCCTAGGGAGATTAGAGTATCGGTCGA”: the binding signal came to 2.13 log2 normalized intensity.

As for “GTGAGGCATCTGGACCATTGCTGACCTTGCGCCTAGGGAGATTAGAGTATCGGTCGA”, the binding signal is 3.01 log2 normalized intensity.

In the case of “TCCCCGTCACCCTCCCCGCCACCCCCCAGAGCCTAGGGAGATTAGAGTATCGGTCGA”, the binding signal was found to be 7.45 log2 normalized intensity.

As for “AGATCTCAGTTGGTCCAAGGTACATGTCTCGCCTAGGGAGATTAGAGTATCGGTCGA”, the binding signal came out at 2.34 log2 normalized intensity.

For the sequence “ATCAGTGTACCTGTCCCTACTCAATTATCAGCCTAGGGAGATTAGAGTATCGGTCGA”, the binding signal came to -0.287 log2 normalized intensity.

Turning to “AGTTTGACTCCAAAGGGCTGGAGACTGAGTGCCTAGGGAGATTAGAGTATCGGTCGA”, the binding signal was -0.509 log2 normalized intensity.

As for “TGTGTTTCCACAAACACAGATCAGATATGAGCCTAGGGAGATTAGAGTATCGGTCGA”, the binding signal amounted to -0.462 log2 normalized intensity.

On to “TGTCACACTGGCCTTTGCCCTCGCTGGCGGGCCTAGGGAGATTAGAGTATCGGTCGA”, for which the binding signal was 4.25 log2 normalized intensity.

As to “CAGTTTTTGTTTGCACCTCACAGGAAGAACGCCTAGGGAGATTAGAGTATCGGTCGA”, the binding signal stood at 1.15 log2 normalized intensity.

For the sequence “CAAAGGACATTTCTAAAAATAGCCTTACTTGCCTAGGGAGATTAGAGTATCGGTCGA”, the binding signal was determined as -0.901 log2 normalized intensity.

For the sequence “TGTTTTTTGCCCTTTGTACCCACACACACCGCCTAGGGAGATTAGAGTATCGGTCGA”, the binding signal was found to be 6.48 log2 normalized intensity.

In the case of “AGCAGCCTCAGTGGCTCACAAATGGAGTTTGCCTAGGGAGATTAGAGTATCGGTCGA”, the binding signal was found to be 0.801 log2 normalized intensity.

“ATATGAAAGAGCCATGGACTGCTGACCTTTGCCTAGGGAGATTAGAGTATCGGTCGA”: the binding signal came to 6.32 log2 normalized intensity.

Turning to “AGGGAGGGGAGAGGGGGTTAAAGGTTATTTGCCTAGGGAGATTAGAGTATCGGTCGA”, the binding signal came out at 4.97 log2 normalized intensity.

“CTCCCTTTGATGCGGTCAGAGTTCATTTGGGCCTAGGGAGATTAGAGTATCGGTCGA”: the binding signal turned out to be 3.48 log2 normalized intensity.

For “ACTGATCTCTGGCTTGATCCCTGAACTTTGGCCTAGGGAGATTAGAGTATCGGTCGA”, the binding signal was determined as 3.32 log2 normalized intensity.

Turning to “CTGCAGATTGACTCAGGCATTCTGACCTTTGCCTAGGGAGATTAGAGTATCGGTCGA”, the binding signal came to 6.93 log2 normalized intensity.

“AAGCAAACAAAACACGGACTTTGAAGCTCCGCCTAGGGAGATTAGAGTATCGGTCGA”: the binding signal came to 1.95 log2 normalized intensity.

Turning to “GCTCTCCGTGGACTTTGCCCCCTACAGTTTGCCTAGGGAGATTAGAGTATCGGTCGA”, the binding signal was determined as 9.73 log2 normalized intensity.

On to “CCTTGGCTGTGTGACTCACCTTTGCTCTGAGCCTAGGGAGATTAGAGTATCGGTCGA”, for which the binding signal stood at 3.71 log2 normalized intensity.

With “CAGTGGGCCCAGAGCACAACCTTTGGCCGTGCCTAGGGAGATTAGAGTATCGGTCGA”, the binding signal was 4.45 log2 normalized intensity.

As to “CTAAGCAGGCACATTCCAGGACCTTTGCTCGCCTAGGGAGATTAGAGTATCGGTCGA”, the binding signal was determined as 4.08 log2 normalized intensity.

With “CCCAGGTCACCCACAACCTACCCTTTGCCCGCCTAGGGAGATTAGAGTATCGGTCGA”, the binding signal was determined as 3.99 log2 normalized intensity.

Take “CTAGTTAAGTCACTGGGCTGATGACCTTTGGCCTAGGGAGATTAGAGTATCGGTCGA”: the binding signal is 6.19 log2 normalized intensity.

For the sequence “TACACCTGGGGGCTTCCCAACTCCATTATCGCCTAGGGAGATTAGAGTATCGGTCGA”, the binding signal was -0.261 log2 normalized intensity.

With “GCATTCCACCAAATCTTACCTAAGGAAGTTGCCTAGGGAGATTAGAGTATCGGTCGA”, the binding signal was -0.954 log2 normalized intensity.

Turning to “GGGGCAGAGTGAGCAGCACTTTTGGAGTTTGCCTAGGGAGATTAGAGTATCGGTCGA”, the binding signal is 1.51 log2 normalized intensity.

“AGGCCAAACAAAAATATGGACTTTGGAATTGCCTAGGGAGATTAGAGTATCGGTCGA”: the binding signal was 7.99 log2 normalized intensity.

In the case of “TTTGGCCCCCAGAGCCCCGTGTCTCCCTACGCCTAGGGAGATTAGAGTATCGGTCGA”, the binding signal is 4.6 log2 normalized intensity.

For the sequence “AGAACCTGCCCATGACCTTTGGACTGTGACGCCTAGGGAGATTAGAGTATCGGTCGA”, the binding signal worked out at 9.54 log2 normalized intensity.

As for “TTGTCCCTTTTCTATCCAGATGATCTTTACGCCTAGGGAGATTAGAGTATCGGTCGA”, the binding signal is 2.25 log2 normalized intensity.

With “TGGTGGCACAGGGAATGGCTCGTATGAATGGCCTAGGGAGATTAGAGTATCGGTCGA”, the binding signal is 0.46 log2 normalized intensity.

Regarding “GCCAATTCAGCAAACAAAGGCACTTCTCTCGCCTAGGGAGATTAGAGTATCGGTCGA”, the binding signal is -0.96 log2 normalized intensity.

For “AGGGTTCAAACTCCAGCTCTGATACTTTCTGCCTAGGGAGATTAGAGTATCGGTCGA”, the binding signal came to 3.12 log2 normalized intensity.

In the case of “ATCCTTACACAGCAGCTTTAGTCAGAGATTGCCTAGGGAGATTAGAGTATCGGTCGA”, the binding signal was -0.896 log2 normalized intensity.

Consider “TATGGATAGGCACATATTGGATCTCTGGTAGCCTAGGGAGATTAGAGTATCGGTCGA”, for which the binding signal worked out at 0.865 log2 normalized intensity.

On to “CCCCTCAGTTTTTCTCTTTTGACCTTTGGAGCCTAGGGAGATTAGAGTATCGGTCGA”, for which the binding signal worked out at 8.9 log2 normalized intensity.

Turning to “CACATGCTATTATTTTCCATCAGTGGACTTGCCTAGGGAGATTAGAGTATCGGTCGA”, the binding signal was 3.5 log2 normalized intensity.

Consider “CTTTGTGGCAGGAGGAGCTGTTTGACATCCGCCTAGGGAGATTAGAGTATCGGTCGA”, for which the binding signal was 0.0869 log2 normalized intensity.

Take “GATTGGACTTTGGCCTGTGAATCCACATTCGCCTAGGGAGATTAGAGTATCGGTCGA”: the binding signal came to 5.98 log2 normalized intensity.

For “CTGGGCCCTGCCTGACCTGCCCTTTGTCCCGCCTAGGGAGATTAGAGTATCGGTCGA”, the binding signal was 6.28 log2 normalized intensity.

Turning to “TAGTAGGGTCAAAGTCTGGATCCGTTAACAGCCTAGGGAGATTAGAGTATCGGTCGA”, the binding signal was 4.3 log2 normalized intensity.

Consider “GTCTCTCAGGCACAGCTCGACCTTTGACCTGCCTAGGGAGATTAGAGTATCGGTCGA”, for which the binding signal was 10.1 log2 normalized intensity.

“AGACAACCTTTGGTCACTTGTAAGATACTGGCCTAGGGAGATTAGAGTATCGGTCGA”: the binding signal is 2.43 log2 normalized intensity.

On to “TCTGCAGACATGGACTCTGGGATCTCAGGGGCCTAGGGAGATTAGAGTATCGGTCGA”, for which the binding signal was determined as 1.24 log2 normalized intensity.

For the origin of these results see article PMC10726135, “HNF4α isoforms regulate the circadian balance between carbohydrate and lipid metabolism in the liver”.
